Assay results from PubChem BioAssay (EPA / NIEHS).
The source made the active and inactive calls. The calls were made as follows: active = hit-call score of the fitted dose curve at least 0.9, where 1 is the maximum; inactive = score below 0.9.

Key:
Details in all cases: mRNA level, 48 h; actives raise or lower the signal
[1] = read-out: Cytochrome P450 (CYP1A1), CYP1A1 (gene 1543); assay: LTEA_HepaRG_CYP1A1: Life Technologies and Expression Analysis (LTEA) Assay for Cytochrome P450 (CYP1A1) using HepaRG (AID 2283454)
Procedure, shortened: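 Induction of CYP1A1 mRNA in a human hepatic cell line was measured 48 h after dosing, with 1 mM phenobarbital as induction positive control and 0.5% DMSO vehicle as baseline for bidirectional curve fitting.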

[2] = read-out: CFLAR gene, CFLAR (gene 8837); assay: LTEA_HepaRG_CFLAR: Life Technologies and Expression Analysis (LTEA) Assay for CFLAR gene using HepaRG (AID 2283455)
Procedure, shortened: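 Gain- or loss-of-signal changes in CFLAR transcript were fitted bidirectionally relative to 0.5% DMSO. Cells (HepaRG, duplicate wells) were dosed for 48 h across eight half-log concentrations topping at 100 uM; quantitation by TaqMan qRT-PCR.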

[3] = read-out: Forkhead box O1 (FOXO1), FOXO1 (gene 2308); assay: LTEA_HepaRG_FOXO1: Life Technologies and Expression Analysis (LTEA) Assay for Forkhead box O1 (FOXO1) using HepaRG (AID 2283456)
Procedure, shortened: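 Using one lot of HepaRG hepatic cells kept in 0.5% DMSO, the team applied test chemicals in duplicate, half-log dilutions from 100 uM, for 48 h. Expression, normalised to ACTB/GAPDH/POLR2A, was compared with vehicle in either direction.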

[4] = read-out: growth arrest and DNA damage 45 (GADD45A), GADD45A (gene 1647); assay: LTEA_HepaRG_GADD45A: Life Technologies and Expression Analysis (LTEA) Assay for growth arrest and DNA damage 45 (GADD45A) using HepaRG (AID 2283458)
Procedure, shortened: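 HepaRG, 48 h exposure, 8 conc. (top 100 uM, half-log steps), 0.5% DMSO vehicle, duplicates. Read-out: qRT-PCR mRNA level, housekeeping-normalized (ACTB/GAPDH/POLR2A). Curves fit bidirectionally vs DMSO baseline.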

[5] = read-out: Forkhead box O3 (FOXO3), FOXO3 (gene 2309); assay: LTEA_HepaRG_FOXO3: Life Technologies and Expression Analysis (LTEA) Assay for Forkhead box O3 (FOXO3) using HepaRG (AID 2283459)
Procedure, shortened: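 Gene-expression endpoint: FOXO3 transcript level by qRT-PCR in HepaRG cultures treated 48 h with chemicals up to 100 uM (half-log, 0.5% DMSO vehicle).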

[6] = read-out: ABC Transporter (ABCB1), ABCB1 (gene 5243); assay: LTEA_HepaRG_ABCB1: Life Technologies and Expression Analysis (LTEA) Assay for ABC Transporter (ABCB1) using HepaRG (AID 2283460)
Procedure, shortened: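 Human liver HepaRG line treated 48 h with up to 100 uM compound (eight half-log points, 0.5% DMSO); ABCB1 mRNA change fitted bidirectionally against DMSO controls.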

[7] = read-out: growth arrest and DNA damage 45 (GADD45B), GADD45B (gene 4616); assay: LTEA_HepaRG_GADD45B: Life Technologies and Expression Analysis (LTEA) Assay for growth arrest and DNA damage 45 (GADD45B) using HepaRG (AID 2283461)
Procedure, shortened: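 Values are bidirectional concentration-response fits against 0.5% DMSO controls. Underlying data: qRT-PCR mRNA levels in human HepaRG liver cells treated 48 h in serum-free induction medium, eight concentrations topping at 100 uM.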

[8] = read-out: ABC Transporter (ABCC3), ABCC3 (gene 8714); assay: LTEA_HepaRG_ABCC3: Life Technologies and Expression Analysis (LTEA) Assay for ABC Transporter (ABCC3) using HepaRG (AID 2283462)
Procedure, shortened: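 Differentiated HepaRG liver cells receive test chemicals at eight concentrations (max 100 uM) for 48 h. Expression of ABCC3 is quantified by qRT-PCR against ACTB, GAPDH and POLR2A, and activity is fitted in both directions against the DMSO control.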

[9] = read-out: ABC Transporter (ABCB11), ABCB11 (gene 8647); assay: LTEA_HepaRG_ABCB11: Life Technologies and Expression Analysis (LTEA) Assay for ABC Transporter (ABCB11) using HepaRG (AID 2283463)
Procedure, shortened: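 Using HepaRG cultures held in 0.5% DMSO, chemicals were tested at half-log dilutions from 100 uM for 48 h. Induction or suppression of ABCB11 mRNA, normalized to ACTB, GAPDH and POLR2A, was fitted bidirectionally against vehicle.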

[10] = read-out: ABC Transporter (ABCC2), ABCC2 (gene 1244); assay: LTEA_HepaRG_ABCC2: Life Technologies and Expression Analysis (LTEA) Assay for ABC Transporter (ABCC2) using HepaRG (AID 2283464)
Procedure, shortened: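 Gene expression of ABCC2 was determined by qRT-PCR in HepaRG cells exposed 48 h to chemicals (highest 100 uM, half-log dilutions). Activity was fitted in both directions relative to 0.5% DMSO vehicle.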

[11] = read-out: Broad substrate specificity ATP-binding cassette transporter ABCG2 (Homo sapiens) (UniProt Q9UNQ0); assay: LTEA_HepaRG_ABCG2: Life Technologies and Expression Analysis (LTEA) Assay for ABC Transporter (ABCG2) using HepaRG (AID 2283465)
Procedure, shortened: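 Gene expression of ABCG2 in HepaRG liver cells is quantified by qRT-PCR following 48 h exposure across an eight-point series topping at 100 uM. Values come from bidirectional fitting relative to DMSO vehicle.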

[12] = read-out: ATP-citrate lyase (ACLY), ACLY (gene 47); assay: LTEA_HepaRG_ACLY: Life Technologies and Expression Analysis (LTEA) Assay for ATP-citrate lyase (ACLY) using HepaRG (AID 2283466)
Procedure, shortened: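 ACLY expression changes in human HepaRG liver cells are quantified by qRT-PCR after 48 h exposure to test chemicals (maximum 100 uM, half-log steps). Values are fitted in both directions relative to 0.5% DMSO vehicle.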

[13] = read-out: Alkaline Phosphatase, Placental (ALPP) gene, ALPP (gene 250); assay: LTEA_HepaRG_ALPP: Life Technologies and Expression Analysis (LTEA) Assay for Alkaline Phosphatase, Placental (ALPP) gene using HepaRG (AID 2283468);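 as to AC50: ALPP transcript by TaqMan qRT-PCR normalized to ACTB GAPDH and POLR2A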
Procedure, shortened: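 Expression of ALPP was quantified by qRT-PCR against three housekeeping genes in human HepaRG cultures treated for 48 h with an eight-point concentration series up to 100 uM. Activity in either direction was fitted relative to 0.5% DMSO.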

[14] = read-out: Bcl-2 (BAD) gene, BAD (gene 572); assay: LTEA_HepaRG_BAD: Life Technologies and Expression Analysis (LTEA) Assay for Bcl-2 (BAD) gene using HepaRG (AID 2283469)
Procedure, shortened: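 Activity values reflect up- or down-regulation of BAD mRNA in human HepaRG hepatic cells treated 48 h in serum-free medium, with eight-point half-log dosing capped at 100 uM and 0.5% DMSO vehicle.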

[15] = read-out: Bcl-2 (BAX) gene, BAX (gene 581); assay: LTEA_HepaRG_BAX: Life Technologies and Expression Analysis (LTEA) Assay for Bcl-2 (BAX) gene using HepaRG (AID 2283470)
Procedure, shortened: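 qRT-PCR read-out of BAX mRNA, normalized to three housekeeping genes, after 48 h chemical exposure of human HepaRG cells in serum-free induction medium; eight-point half-log series, top 100 uM, 0.5% DMSO vehicle; bidirectional fit versus DMSO.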

[16] = read-out: Alpha-fetoprotein (AFP) gene, AFP (gene 174); assay: LTEA_HepaRG_AFP: Life Technologies and Expression Analysis (LTEA) Assay for Alpha-fetoprotein (AFP) gene using HepaRG (AID 2283472);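 as to AC50: AFP transcript by TaqMan qRT-PCR normalized to ACTB GAPDH and POLR2A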
Procedure, shortened: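 qRT-PCR (Fluidigm TaqMan) readout of AFP transcript, normalized to three housekeeping genes, fitted bidirectionally against 0.5% DMSO baseline. HepaRG cells received chemicals for 48 h in serum-free induction medium, top concentration 100 uM, half-log steps.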

[17] = read-out: BCL2L11 (gene 10018); assay: LTEA_HepaRG_BCL2L11: Life Technologies and Expression Analysis (LTEA) Assay for Bcl-2 (BCL2L11) gene using HepaRG (AID 2283473)
Procedure, shortened: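 Cells were plated, cultured 48 h, switched to serum-free induction medium, then dosed in duplicate for 48 h at eight half-log concentrations up to 100 uM. Lysates underwent RNA isolation and TaqMan qRT-PCR; gain or loss versus DMSO was fitted.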

[18] = read-out: Peroxisomal acyl-coenzyme A oxidase 1 (ACOX1) gene, ACOX1 (gene 51); assay: LTEA_HepaRG_ACOX1: Life Technologies and Expression Analysis (LTEA) Assay for Peroxisomal acyl-coenzyme A oxidase 1 (ACOX1) gene using HepaRG (AID 2283467)
Procedure, shortened: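 Human HepaRG hepatic cultures, 48 h treatment with test chemicals up to 100 uM. ACOX1 expression read by qRT-PCR relative to 0.5% DMSO vehicle.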

[19] = read-out: adenosine kinase (ADK) gene, ADK (gene 132); assay: LTEA_HepaRG_ADK: Life Technologies and Expression Analysis (LTEA) Assay for adenosine kinase (ADK) gene using HepaRG (AID 2283471)
Procedure, shortened: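 Differentiated HepaRG cells dosed 48 h in serum-free induction medium, 0.5% DMSO vehicle, eight half-log concentrations from 100 uM, in duplicate. ADK mRNA by TaqMan qRT-PCR normalised to ACTB, GAPDH, POLR2A; bidirectional fit versus DMSO.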

Broad substrate specificity ATP-binding cassette transporter ABCG2 (Homo sapiens), sequence (Q9UNQ0 whole entry, looked up): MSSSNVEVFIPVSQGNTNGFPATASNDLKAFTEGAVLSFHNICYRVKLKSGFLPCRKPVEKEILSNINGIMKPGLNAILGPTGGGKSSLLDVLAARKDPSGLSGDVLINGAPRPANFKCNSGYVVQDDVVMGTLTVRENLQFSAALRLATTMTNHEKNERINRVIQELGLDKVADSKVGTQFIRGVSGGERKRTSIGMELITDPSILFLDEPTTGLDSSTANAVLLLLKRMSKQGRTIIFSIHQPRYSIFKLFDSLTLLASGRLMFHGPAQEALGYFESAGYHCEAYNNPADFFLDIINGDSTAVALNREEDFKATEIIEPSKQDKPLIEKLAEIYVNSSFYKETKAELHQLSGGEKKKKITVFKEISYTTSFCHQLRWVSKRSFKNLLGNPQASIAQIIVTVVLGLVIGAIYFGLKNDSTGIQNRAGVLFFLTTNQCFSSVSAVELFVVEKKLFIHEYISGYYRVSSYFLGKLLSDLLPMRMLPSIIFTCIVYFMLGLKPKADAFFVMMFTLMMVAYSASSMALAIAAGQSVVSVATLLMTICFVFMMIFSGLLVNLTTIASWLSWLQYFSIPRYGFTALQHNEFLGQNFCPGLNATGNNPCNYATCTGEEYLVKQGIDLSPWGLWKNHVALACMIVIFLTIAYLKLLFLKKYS

In the case of `C#CC(O)C(CC)CCCC` (stereo not given), the AC50 [1] is reported as 73.1 µM (active), the outcome [2] is reported as “inactive” and the outcome [3] is reported as “inactive”. For the same compound, the outcome [4] was “inactive”, the outcome [5] was “inactive” and the outcome [6] was “inactive”. For the same compound, the outcome [7] was “inactive”, the outcome [8] was “inactive” and the outcome [9] was “inactive”. The outcome [10] was “inactive”, the outcome [11] was “inactive” and the outcome [12] was “inactive”. For the same compound, the outcome [13] was “inactive”, the outcome [14] was “inactive” and the outcome [15] was “inactive”. For the same compound, the outcome [16] was “inactive” and the outcome [17] was “inactive”.
For `O=C(O)c1[nH]n(-c2ccc(S(=O)(=O)O)cc2)c(=O)c1N=Nc1ccc(S(=O)(=O)O)cc1`, the AC50 [1] was 33 µM (active), the outcome [2] was “inactive” and the outcome [3] was “inactive”. The outcome [4] was “inactive”, the outcome [5] was “inactive” and the outcome [6] was “inactive”. For the same compound, the outcome [7] was “inactive”, the outcome [8] was “inactive” and the outcome [9] was “inactive”. For the same compound, the outcome [10] was “inactive”, the outcome [11] was “inactive” and the outcome [12] was “inactive”. For the same compound, the outcome [18] was “inactive”, the outcome [13] was “inactive” and the outcome [14] was “inactive”. The outcome [15] was “inactive”, the outcome [19] was “inactive” and the outcome [16] was “inactive”. The outcome [17] was “inactive”.
`CCCCc1nc2cccnc2n1Cc1ccc(-c2ccccc2-c2nnn[nH]2)cc1` was tested, and the AC50 [1] was 50 µM (active), the outcome [2] was “inactive” and the outcome [3] was “inactive”. For the same compound, the outcome [4] was “inactive”, the outcome [5] was “inactive” and the AC50 [6] was 50 µM (active). For the same compound, the outcome [7] was “inactive”, the outcome [8] was “inactive” and the AC50 [9] was 89.8 µM (active). For the same compound, the AC50 [10] was 50 µM (active), the AC50 [11] was 27.1 µM (active) and the outcome [12] was “inactive”. The outcome [18] was “inactive”, the AC50 [13] was 15.5 µM (active) and the outcome [14] was “inactive”. The outcome [15] was “inactive”, the outcome [19] was “inactive” and the AC50 [16] was 33.2 µM (active). For the same compound, the outcome [17] was “inactive”.
